Source: PubChem (several laboratories)
Sampled rows, rich in hits. Any-hit rate of the full collection: about 3.4%.
GAA850 FXN act – FXN promoter activators, primary screen, cell-based, luciferase luminescence, HEK293 lucGAA850; AID 540364, 2011; 360,000 compounds, 0.56% hits; activation, % at 6 µM; HEK293 lucGAA850 FXN promoter luciferase reporter, 24 h; percent of 10 µM SAHA response;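 active = activation above the average of all compounds screened plus 3 SD, cutoff fixed separately per campaign, cut at about 7.5% in these data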;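 note: 0% = DMSO wells and 100% = 10 µM SAHA wells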
H9c2 protect – cardioprotection against H2O2-induced cell death, primary screen, uHTS, H9c2 cells, ATPLite luminescence | H9c2 cardiomyocytes, H2O2 injury protection, 2 h | protection from H2O2 cell death, % at 20 µM | 360,000 compounds, 0.63% hits | AID 588492, 2011;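 active = compounds giving at least 50% protection of heart cells from peroxide-induced death in the single-dose screen, raw or plate-pattern-corrected value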;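 note: 0% = DMSO wells with peroxide and 100% = DMSO wells without peroxide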
Gli-Sufu block – Gli-Sufu pathway antagonists, primary screen, luciferase luminescence, Sufu-KO-LIGHT cells, uHTS. inhibition, % at 5 µM. 340,000 compounds, 0.74% hits. AID 588413, 2011. Sufu-KO-LIGHT fibroblasts, Gli luciferase reporter luminescence;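 active = inhibition above about 55%, limit read from the data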;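 note: 0% = DMSO-treated cells and 100% = wells with medium but no cells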
NR2F2 inh – NR2F2 transcriptional activity inhibitors, primary screen, cell-based, luciferase reporter, HEK293T, luminescence | COUP transcription factor 2 (Homo sapiens), P24468 | HEK293T NGFI-A luciferase reporter | inhibition, % at 8.6 µM | 370,000 compounds, 0.7% hits;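 active = inhibition above a per-plate cutoff, mean inhibition of test wells between control levels plus 3 SD, cut at about 38% in these data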;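 note: cells cotransfected with COUP-TFII expression vector driving the NGFI-A reporter; 0% = median of COUP-TF2 test wells and 100% = reporter-only cells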
Target sequence (P24468 whole entry, looked up): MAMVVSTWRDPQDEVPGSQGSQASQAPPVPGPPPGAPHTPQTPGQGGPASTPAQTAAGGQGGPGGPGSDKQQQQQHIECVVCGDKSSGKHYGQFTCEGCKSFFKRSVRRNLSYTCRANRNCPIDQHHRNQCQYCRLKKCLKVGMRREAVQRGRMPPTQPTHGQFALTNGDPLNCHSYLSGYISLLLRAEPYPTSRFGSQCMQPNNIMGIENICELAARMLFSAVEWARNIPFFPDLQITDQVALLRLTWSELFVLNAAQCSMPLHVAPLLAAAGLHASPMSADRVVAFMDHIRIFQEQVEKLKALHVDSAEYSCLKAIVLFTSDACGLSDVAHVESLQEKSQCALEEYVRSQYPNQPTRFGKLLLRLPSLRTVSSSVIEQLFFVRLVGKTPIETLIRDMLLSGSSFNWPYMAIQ
SMARCA2 act – SMARCA2 (BRM) function activators, primary screen, cell-based, luminescence, high throughput; MG213 cells, MMTV-luciferase reporter, dexamethasone, overnight; activation, % at 9.1 µM; 370,000 compounds, 1% hits; AID 652017, 2013; in the data active = activation above about 7.8%;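 note: 0% = vehicle wells and 100% = reference activator wells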
GalR3 antagonist – GalR3 antagonists in HEK293 cells, primary screen, cell-based, fluorescence readout | 360,000 compounds, 0.44% hits | Galanin receptor type 3 (Homo sapiens), O60755 | HEK293 GalR3-CNG cAMP membrane potential fluorescence; galR3 body fused to GalR1 C-terminus | AID 651719, 2012 | inhibition, % at 3 µM;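 active = inhibition above the screen-wide average plus 3 SD, cut at about 13% in these data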;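 note: forskolin and galanin both at EC90 stimulate the cells; cAMP rise reported by CNG channel membrane potential dye signal; 0% = forskolin plus galanin with DMSO and 100% = forskolin alone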
Numbers without * were called inactive; / = no result shown.

SMILES	GAA850 FXN act	H9c2 protect	Gli-Sufu block	NR2F2 inh	SMARCA2 act	GalR3 antagonist
C/C(=N\NC(=O)c1cc2ccccc2cc1O)c1ccccn1	5	-4	90*	-2	-4	-8
CC(C)N1C(=O)S/C(=C/c2ccc3c(c2)n(C)c(=O)n3C)C1=O	4	63*	11	-12	7	-3
CCN(CC)CCNC(=O)C(=O)Nc1cc2c3c(c1)CCN3C(=O)CC2	1	0	4	-15	1	-5
CC(=O)N1N=C(c2cccc(NS(C)(=O)=O)c2)CC1c1cccs1 (stereo not drawn)	2	11	3	11	7.9*	-4
C/C(=N\NC(=O)c1nnn(-c2nonc2N)c1CSc1ccc(C)cc1)c1cccnc1	2	55*	/	-6	-3	-7
Oc1c(Cl)cc(Cl)cc1C=Nc1ccc2c(c1)OCCO2	-7	72*	6	-5	-7	5
O=C(CCN1CCc2ccccc2C1)Nc1ccccc1	1	9	3	2	-3	-4
CC(=O)NC(c1cc(Cl)c2cccnc2c1O)C1CC1 (stereo not drawn)	-5	60*	34	3	-1	-2
CCN=c1scc(-c2ccc(F)cc2)n1/N=C/c1ccccn1	8.8*	-34	-13	-11	-3	-8
CCCCNC(=O)c1cn(-c2ccc(OCC)cc2)c(=O)c2cc(OC)c(OC)cc12	-1	65*	4	-6	-1	7
Cc1ccc(C(=O)N2CCN(c3ncccn3)CC2)cc1	-2	4	5	-5	-2	-11
Cc1cc(C(=O)Nc2ccc(Cl)cc2)on1	2	-2	0	-2	-1	-7
COc1cc(-n2c(=O)c3ccccc3n(Cc3cc(=O)n4ccccc4n3)c2=O)cc(OC)c1OC	1	57*	4	-15	0	7
COc1ccc(CN2C(=O)[C@@](O)(c3cccn3C)c3cc(Br)ccc32)cc1	/	/	/	-10	-1	/
CNC(=O)COC(=O)/C=C/c1cn(-c2ccccc2)nc1-c1ccc(C)o1	1	56*	-11	-4	0	-1
Cc1nnc(SC(C)C(=O)NC2CCCCC2)[nH]c1=O (stereo not drawn)	2	0	-1	2	-1	0
COc1ccc(-c2coc3cc(O)ccc3c2=O)cc1	0	-28	-64	-36	3	/
Cc1ccc(Cn2nnc3c2-c2ccccc2S(=O)(=O)N(C(C)(C)C)C3)cc1	/	/	/	7	0	/
CC(C)(C)NC(=O)C(c1ccc(-c2ccccc2)cc1)N(C[C@H]1CC[C@@H]([C@@H]2CC[C@H](CO)O2)O1)C(=O)c1ccccc1F (stereo partly drawn)	-4	-1	9	/	/	/
CCN(CC(=O)Nc1ccc(OC)cc1)CC(=O)Nc1sc2c(c1C(=O)OC)CCCC2	0	-8	-14	-7	-2	-4
Cc1cccc(CN2CCN(C3CN(Cc4ccc(F)cc4)S(=O)(=O)C3)CC2)c1 (stereo not drawn)	/	-4	/	25	-5	-6
CCC(=O)c1ccc(OCC(=O)OCC(=O)Nc2cccc(S(=O)(=O)N3CCOCC3)c2)cc1	0	7	0	9	7.8*	-7
COc1cc(NC(=O)C2CC(c3c(F)cccc3Cl)=NO2)cc(OC)c1OC (stereo not drawn)	1	-13	15	18	-2	-4
Cc1cc(C)n2c(Nc3ccc4c(c3)OCCO4)c(-c3ccc(C)o3)nc2n1	2	29	3	-63	4	3
COc1ccc(OC)c(CN2CCCCCC2)c1	2	0	6	-10	-2	-1
SMILES	GAA850 FXN act	H9c2 protect	Gli-Sufu block	NR2F2 inh	SMARCA2 act	GalR3 antagonist
COc1ccc(NC(=O)Nc2nnc([C@H]3C[C@H](O)[C@@H](CO)O3)s2)cc1	0	3	/	4	-3	-7
Cc1cc(C)nc(SCC(=O)NC(=O)c2ccccc2O)n1	-1	5	3	-11	-5	1
COc1cc(/C=C2\SC(N3CCc4ccccc4C3)=NC2=O)cc(OC)c1OC	3	52*	6	12	-5	3
O=C(CN1C(=O)CCSc2ccccc21)Nc1ccc(Cl)c(Cl)c1	/	/	/	28	-1	/
COc1ccc(Cl)cc1NC(=O)CN(C)C(=O)Cc1n[nH]c(=O)c2ccccc12	1	100*	3	-5	-2	-3
COc1ccc(/C=N/NC(=O)c2cccnc2)cc1CSc1nc2ccccc2s1	-4	58*	2	-42	-2	-3
CN1CCN(C(=O)CCN2C(=O)/C(=C/c3ccccc3Cl)SC2=S)CC1	-3	-5	8	2	7.9*	-1
CCOC(=O)c1sc(=NC(=O)c2ccco2)n(C)c1C	5	-12	-30	-38	1	-5
COc1ccc2[nH]c(=O)c(CN(Cc3ccco3)Cc3nnnn3Cc3ccccc3)cc2c1	-1	66*	-8	10	0	-3
CCC(=O)OCCNc1cc(SCCC(=O)OC)c2nonc2c1[N+](=O)[O-]	2	54*	-2	-19	-1	4
CN(CC(=O)Nc1ccc(F)cc1)S(=O)(=O)c1ccc2c(c1)c(=O)n(C)c(=O)n2C	-1	0	-18	-20	-2	-8
CCOc1cc(N2CCOCC2)c(OCC)cc1NC(=O)c1ccccc1	0	1	-2	7	1	-2
C=C1C(=O)[C@@]23[C@H](O)C[C@@H]4C(C)(C)CC[C@H](O)[C@@]4(C)[C@@H]2CC[C@@H]1[C@H]3O	0	-20	80*	23	0	-3
Oc1c(C(Nc2cccc(C(F)(F)F)c2)c2cccnc2)ccc2cccnc12 (stereo not drawn)	-1	59*	23	17	-4	-2
CCC(=O)Nc1ccc(Nc2nc(C)c([N+](=O)[O-])c(Nc3ccc(NC(=O)CC)cc3)n2)cc1	-2	70*	25	-25	0	0
CCc1cccc2c(C(=S)N3CCCC3)c[nH]c12	2	-1	-14	7	-2	-3
Cc1cc(=O)n2nc(N3CCC(C(=O)N4CCN(c5ccccc5)CC4)CC3)sc2n1	-2	9	6	-3	-1	-8
Brc1csc(C=Nc2ccc3c(c2)OCCOCCOCCOCCO3)c1	-3	-5	1	1	-3	0
CCn1c(=O)c(=O)[nH]c2cc(C(=O)NCc3ccc(F)cc3)ccc21	1	8	23	-3	1	5
CCOc1ccc(Cn2ccnc2)cc1[N+](=O)[O-]	2	-4	4	-3	13*	-1
